Data taken from ChEMBL document CHEMBL3988442, “University of Dundee, Small-Polar-MMV Screening Library” (2021).
The campaign covered roughly 48,000 compounds. About 13,000 (27%) showed an effect of 50% or more. Some of the results follow.

Tested on: Wolbachia pipientis
Assay: Anti-Wolbachia Cell-Based Screen
Type: functional
Set-up: scale not given: in the data most compounds retested in dose-response had high values
Settings: 5 µM

Compound	Percent Effect [%]
O=C1NCC[C@]12CN(Cc1ccoc1)C[C@H]2c1ccccc1	-11.19
Cc1nc(CN2CCC(CNC(=O)C3(C)CCCC3)CC2)oc1C	-9.195
Cc1occc1-c1nc(-c2cccc(CN3CCOCC3)c2)no1	0.4297
O=c1cc(-c2cc(O)cc(CCC3CCCCN3)c2)cc[nH]1 (centres undefined)	29.58
Nc1ncc(CN2C[C@H](C3CC3)[C@@H](N)C2)cn1	-6.254
Cc1ccc(F)c(C(=O)N2C[C@@H](C(=O)O)[C@H](c3ccccc3)C2)c1Cl	13.68
CCN1CCCC(CNC(=O)CCc2ccc(OC)c(F)c2)C1 (centres undefined)	-5.052
CCCc1ccc(OCCNCc2ccco2)c(OC)c1.Cl	-10.12
OC1CCN(CCNc2ncc3c(n2)CCN3c2ccccc2)CC1	0.6072
O=C(O)C(F)(F)F.c1ccc(N2CCOC3(CCCN(c4ncccn4)C3)C2)nc1 (centres undefined)	84.77
CCS(=O)(=O)N1CCc2ccc(NC(=O)Nc3cccc(F)c3)cc21	144.6
Cc1cc(C(=O)N2CCc3[nH]nc(-c4ccc5c(c4)OCO5)c3C2)no1	-8.548
CC(C)N1CCN(C)CC(Cc2cc(N(C)C)ncn2)C1 (centres undefined)	93.36
CCOc1ncnc2c1CCN(C(=O)c1ccncc1F)CC2.O=C(O)C(F)(F)F	-6.025
Cc1cc(N2CCCCC2Cn2nc(C)cc2C)n2ncnc2n1 (centres undefined)	-7.962
CC(=O)NS(=O)(=O)c1ccc2c(c1)N(C)CCC2	-0.0475
CC1=N[C@@]2(CC[C@@H]3CN(Cc4ccccc4C)C[C@@H]32)C(=O)N1CC1CC1.O=C(O)C(F)(F)F	101.1
CCCC(O)CNc1cncc(Br)c1 (centres undefined)	-5
Cc1ccc(N2CC[C@@H]3[C@@H]2CCN3C(=O)Cc2ccccc2)nn1.O=C(O)C(F)(F)F	108
O=C(Cc1cccc(F)c1)NCCNCc1cccc(O)c1	-5.303
CC(=O)c1cccc(OCCCC(=O)N(C)C2CCN(C)CC2)c1	-6.579
Cc1nc(NCCc2ccc(Cl)cc2)cc(C(=O)N2CCCCC2)n1	24.03
COc1cccc(Cn2cccc(C#N)c2=O)c1	-6.219
O=C([C@H]1COC[C@H]2CN(CC3CC3)C[C@H]21)N1CCOCC1	21.74
O=C(O)C(F)(F)F.O=C(c1cscn1)N1CCO[C@H]2[C@@H](Oc3ccccn3)CC[C@@H]21	-13.1
COc1ncnc2c1CCN(c1cc(C(F)(F)F)ncn1)CC2	-19.6

Compound	Percent Effect [%]
CCn1c(C2CCCN(Cc3cc(OC)cc(OC)c3)C2)nn(C)c1=O (centres undefined)	-1.28
Cc1ccc(S(=O)(=O)N(C)c2ccsc2C(=O)NCC(C)C)cc1	110.5
O=C(O)C(F)(F)F.O=C1[C@H]2CN(S(=O)(=O)c3ccccc3)C[C@H]2CN1Cc1cccnc1	108.5
CCn1cnnc1C1CCN(C(=O)c2cc(OC)ccc2OC)CC1	101
Cc1cn2nc(N3CCCC3C(=O)N3CCOCC3)sc2n1 (centres undefined)	-18.11
Cn1cc(-c2noc(C3(C)CCOCC3)n2)cn1	-4.622
CCOCc1cnc2n1CCN(C(=O)c1ccoc1C)C2C (centres undefined)	98.54
Cc1ccc(CN2CC[C@H]3[C@H]2CCN3S(=O)(=O)C2CC2)s1.O=C(O)C(F)(F)F	-4.175
Cc1cc(C(=O)Nc2nnn[nH]2)ccc1I	-9.005
Cc1ccc(-c2nc(CNC3CCc4ncnn4C3)no2)cc1 (centres undefined)	118.2
O=C(NC1(c2nc(C3CC3)no2)CCCCC1)c1ccncc1	-8.803
O=C(CCc1nccs1)N1CCN(c2ccccc2F)CC1	-6.443
O=C(Cc1cccc(O)c1)NCCCNC(=O)c1cccc(F)c1	107.1
N#Cc1ncn(CCC(=O)Nc2ccccc2F)n1	141.3
CN(C)C(=O)N1CCc2c(nnn2C)C1COCc1ccccc1 (centres undefined)	-4.916
COCCc1noc(CNC(C)(CO)C2CCCCC2)n1 (centres undefined)	130.3
CC(C)(NC(=O)C1CCCN(C2CCCC2)C1)c1nnc(N)s1 (centres undefined)	-3.514
Cc1cc(NCCNc2ncccc2C)n2nc(C)cc2n1	109.3
CC(C)(C)Oc1ccc(NCC(=O)NCc2ccco2)cc1	90.6
Cn1cc(-c2c(C#N)c(N)nc3c2CCc2[nH]ccc2-3)cn1	4.236
CC(O)CN1CCc2onc(C(c3ccccc3)c3ccccc3)c2C1 (centres undefined)	-15.19
Cc1cnn(C(C)C2CC2)c1NC(=O)c1ccco1 (centres undefined)	-0.6057
CC(c1ccc(Cl)cc1)N1CCN(CCS(C)(=O)=O)CC1 (centres undefined)	6.907
CCCc1nc(CN(CC)C(=O)c2ccc3c(c2)nnn3C)no1	9.755
CN(Cc1cccnc1)c1nc(-c2ccccn2)nc2c1CCNCC2	-5.428
Cc1nc(CN2CCN(C(=O)c3sccc3C3CC3)CC2)cs1	-3.645

Compound	Percent Effect [%]
C1CN(CCN2CCOCC2)CCN1	96.42
Cc1oc(-c2cccs2)nc1C(=O)N(C)C1(C#N)CCC1	6.807
CCS(=O)(=O)N1CCC(c2nnc(CN3CCCCCC3)n2C)CC1	-3.352
Cc1nc(N2CCCCC2)ncc1-c1cc(O)[nH]n1	24.53
CCCc1nnc(N2CCN(c3cccc(OC)c3)C(=O)C2)o1	11.57
COc1ccc(C)cc1S(=O)(=O)NCC(c1cccn1C)N(C)C (centres undefined)	4.095
Cc1cc(C)n(CC2CN(Cc3cscn3)CCO2)n1 (centres undefined)	-9.283
CCOC(C)C(=O)N(C)C1CCN(c2ccc(OC)cc2)CC1 (centres undefined)	-2.729
CC(=O)N1CCC2(CC1)CC(N1CCOCC1)c1ccc(C)cc12.O=C(O)C(F)(F)F (centres undefined)	0.6002
Cc1cc(C2CCCN(Cc3cccnc3)C2)n[nH]1 (centres undefined)	-3.647
NC(=O)c1ccc(N2CCCCC2)c(NC(=O)c2cc(F)ccc2F)c1	-3.666
CCN(CC(=O)Nc1c(C)n[nH]c1C)CC(O)c1ccc(C)cc1 (centres undefined)	-7.699
CCOC(=O)CCNC(=O)c1cccc2ccc(C)nc12	-7.02
CN(Cc1ccccc1CN1CCCC1)C(=O)c1c(O)cccc1O	-3.98
COc1ccc2c(c1)CC(C1CCOCC1)N(C(=O)c1ccn(C)n1)C2 (centres undefined)	107.8
Cc1cc(-c2ccccc2C(=O)O)nc(C2CCCN(C(C)C)C2)n1 (centres undefined)	128.4
Cc1nn(C)c(C)c1CN(C(=O)c1cc(Cl)c[nH]c1=O)C(C)C	-11.33
O=C(NC1CC(=O)N(C2CC2)C1)c1ccc(Cl)s1 (centres undefined)	-7.498
CC(C)(O)c1cc(CC2(NCc3ccccc3Cl)COC2)no1	-20.02
CN(C)C(=O)c1cccnc1N1CCOC(c2ccc(Cl)cc2)C1 (centres undefined)	7.498
Cc1cc(CN(CCCO)c2ccccc2)on1	-3.081
CC(C)CCC(=O)N1CCN(C(=O)c2ccc(-n3cccn3)cc2)CC1	-3.976
Nc1ncnc2nc(C3CCN(C(=O)Cc4ccccc4)C3)ccc12 (centres undefined)	78.69
CN(C(=O)c1cccc(C(=O)NS(C)(=O)=O)c1)c1ccccc1	-9.633
CCc1cnc(CN(C(C)=O)C2CCN(CCS(C)(=O)=O)C2)o1 (centres undefined)	-15.83
CC(C)n1cnnc1CN(C)C(=O)C1CCCN(C2CCN(C)CC2)C1 (centres undefined)	110.4

Compound	Percent Effect [%]
Cc1ccc2cccc(Oc3nc(C)c(C(=O)O)s3)c2n1	111
CC(c1cc(F)ccc1F)N1CCN(C(=O)c2ccc(=O)[nH]c2)CC1 (centres undefined)	-31.75
COC(=O)C(C)(C)NC(=O)C1CC(=O)N(C2CC2)C1 (centres undefined)	103.7
Cc1cnc(NCc2ccncc2)nc1-c1cnn(C)c1	107.1
O=c1oc(-c2ccc(F)cc2)nn1CC1CCOC1 (centres undefined)	-10.24
CN(C)Cc1nnc2n1CCCN(C(=O)c1c[nH]cn1)C2	-1.146
O=C(NCCC(O)c1cccs1)c1ccc(Br)o1 (centres undefined)	-2.242
CC(C)(C)c1cc(C[C@H]2CNCC[C@H]2CC(=O)Nc2ccccc2)no1	-4.037
Cc1cccc(N2CCN(c3ccn4c(=O)[nH]nc4n3)CC2)c1C	-10.93
CSc1c[nH]nc1NS(=O)(=O)c1cc(F)ccc1C	-3.23
CC(=O)c1cc(CN2C[C@H]3CC[C@@H]2CN(Cc2c(C)noc2C)C3)cs1	0.576
O=C(c1cccnc1Oc1ccc(Cl)cc1)N1CC[C@@H](O)C1	158.3
CC(CO)CNC(=O)c1cc2cccc(F)c2o1 (centres undefined)	-10.54
Cc1nc2c(c(=O)n1C)CN(C(=O)C1CCCN(C(N)=O)C1)C2 (centres undefined)	11.31
CC(CNC(=O)c1ccc(C#N)cc1)N1CCc2ccccc21 (centres undefined)	-4.664
CCOCC1CN(C(=O)c2cccnc2)Cc2cnn(C)c21 (centres undefined)	105
Cc1cnc(C(=O)N2CCC(COCc3ccccc3)C2)cn1 (centres undefined)	0.6759
Cn1c(C(=O)N2CCC(CC(N)=O)CC2)c(Cl)c2ccccc21	-9.644
Cc1nnsc1CN(C)C(=O)CCn1cnc2ccccc21	-11.62
COCCCn1c(CN2CCCC(O)C2)cnc1S(=O)(=O)C1CCCC1 (centres undefined)	-2.252
COc1ccc(OC)c(C2CCN(C(=O)C3CCOCC3)C2)c1 (centres undefined)	3.237
CC(=O)NCc1nc(CCOc2ccc(Cl)cc2)no1	-0.6631
Cc1cc(C)n(CC2CCCN2C(=O)c2cccnc2N(C)C)n1 (centres undefined)	118
Cc1cccc2c1OCCCC2NCc1nccn1Cc1ccccc1 (centres undefined)	-13.33
CN(Cc1ccsc1)C(=O)c1ccc(C2CCCO2)s1 (centres undefined)	-3.526
CNC(=O)Cc1noc(-c2cc3c(s2)CCCC3)n1	9.229
